A structure can be active in one record and inactive in another. Activity calls are given as the source filed them. How the source made its calls: active means hit-call score of the fitted dose curve at least 0.9, where 1 is the maximum; inactive means score below 0.9.
assay: ATG_FoxO_CIS: Attagene CIS-FACTORIAL HepG2 Assay for human Forkhead box O (FoxO) (AID 2282943); settings: HepG2 Attagene cis-reporter, FoxO element, mRNA; actives raise or lower the signal
How it was run: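 24 h chemical exposure, HepG2 with transient cis-MRTU transfection. RNA extraction, oligo(dT) RT, reporter-specific PCR, primer-extension labelling, HpaI digestion, CE fragment analysis; bidirectional fit, DMSO baseline.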

Structure (SMILES) | outcome | AC50
O=S1(=O)OC(c2cc(Br)c(O)c(Br)c2)(c2cc(Br)c(O)c(Br)c2)c2ccccc21 | inactive | –
Cc1cc(Cl)ccc1OCCCC(=O)O | inactive | –
C#C[C@]1(O)CC[C@H]2[C@@H]3CCC4=CC(=O)CC[C@]4(C)[C@H]3CC[C@@]21C | inactive | –
C[C@@H]1O[C@@H](O[C@H]2C[C@@H](O)[C@]3(CO)[C@H]4[C@H](O)C[C@]5(C)[C@@H](C6=CC(=O)OC6)CC[C@]5(O)[C@@H]4CC[C@]3(O)C2)[C@H](O)[C@H](O)[C@H]1O | – | 0.233 µM (active)
C[N+](C)(C)Cc1ccccc1 | inactive | –
COP(=S)(OC)Oc1cc(Cl)c(I)cc1Cl | – | 41.8 µM (active)
O=c1oc2ccccc2c(O)c1C(CC(O)c1ccc(-c2ccc(Br)cc2)cc1)c1ccccc1 (centres undefined) | inactive | –
CN(N=O)C(N)=O | inactive | –
O=S(=O)(F)C(F)(F)C(F)(F)C(F)(F)C(F)(F)F | inactive | –
OCC(c1ccc(Cl)cc1)c1ccc(Cl)cc1 | inactive | –
CCCCC(CC)C(=O)Cl (centres undefined) | inactive | –
C=CC(F)(C(F)(F)F)C(F)(F)C(F)(F)F (centres undefined) | inactive | –
CN(C)CCN(C)C | inactive | –
CCCCS(=O)(=O)Cl | inactive | –
Fc1cccc(Cl)c1CCl | inactive | –
Nc1ncn[nH]1 | inactive | –
CCCCOC(C)=O | inactive | –
CC(=O)C(F)(F)C(F)(F)F | inactive | –
C#CCOC(=O)/C=C(C)/C=C/CC(C)CCCC(C)C (centres undefined) | inactive | –
OC(Cc1ccccc1Cl)(Cn1cncn1)C1(Cl)CC1 (centres undefined) | inactive | –

Structure (SMILES) | outcome | AC50
Cc1cc(C(F)(C(F)(F)F)C(F)(F)F)ccc1NC(=O)c1cccc(I)c1C(=O)NC(C)(C)CS(C)(=O)=O | inactive | –
CCOc1ccc(N)cc1 | inactive | –
O=C(NC(=O)c1c(F)cccc1F)Nc1cc(Cl)c(Oc2ncc(C(F)(F)F)cc2Cl)c(Cl)c1 | inactive | –
CN(N=O)c1ccc([N+](=O)[O-])cc1 | inactive | –
CCOC(=O)C(SP(=S)(OC)OC)c1ccccc1 (centres undefined) | inactive | –
COC(F)(C(F)(F)C(F)(F)F)C(F)(C(F)(F)F)C(F)(F)F (centres undefined) | inactive | –
OC(Cc1ccccc1Cl)(Cn1[nH]cnc1=S)C1(Cl)CC1 (centres undefined) | inactive | –
CC(F)(F)CC(F)(F)F | inactive | –
O=C/C(Cl)=C(/Cl)C(=O)O | – | 132 µM (active)
COc1nn(C(=O)NS(=O)(=O)c2ccccc2OC(F)(F)F)c(=O)n1C | inactive | –
Cc1ccc(CCl)cc1 | inactive | –
Cl[C@H]1OCCO[C@@H]1Cl | inactive | –
NC(=O)CCl | inactive | –
CC(C)[C@@H](Nc1ccc(C(F)(F)F)cc1Cl)C(=O)OC(C#N)c1cccc(Oc2ccccc2)c1 (some centres undefined) | inactive | –
Cc1cc(C(C)(C)c2ccc(O)c(C)c2)ccc1O | – | 72.8 µM (active)
CC1(C)[C@H](C(=O)O[C@H](C#N)c2cccc(Oc3ccccc3)c2)[C@@H]1/C=C(\Cl)C(F)(F)F | inactive | –
ClCCCCl | inactive | –
Cc1ccccc1OP(=O)(Oc1ccccc1)Oc1ccccc1 | inactive | –
CCN(N=O)C(N)=O | inactive | –

assay: ATG_GATA_CIS: Attagene CIS-FACTORIAL HepG2 Assay for human GATA Binding Protein (AID 2282944); settings: HepG2 GATA cis-element reporter, Attagene multiplex mRNA; actives raise or lower the signal
How it was run: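 Reporter transcripts from a GATA cis-regulated unit, among multiplexed reporters in transfected HepG2 cells, were measured by RT-PCR with capillary electrophoresis after 24 h dosing. Induction or loss scored relative to DMSO.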

Structure (SMILES) | outcome | AC50
O=S1(=O)OC(c2cc(Br)c(O)c(Br)c2)(c2cc(Br)c(O)c(Br)c2)c2ccccc21 | inactive | –
Cc1cc(Cl)ccc1OCCCC(=O)O | inactive | –
C#C[C@]1(O)CC[C@H]2[C@@H]3CCC4=CC(=O)CC[C@]4(C)[C@H]3CC[C@@]21C | inactive | –
C[C@@H]1O[C@@H](O[C@H]2C[C@@H](O)[C@]3(CO)[C@H]4[C@H](O)C[C@]5(C)[C@@H](C6=CC(=O)OC6)CC[C@]5(O)[C@@H]4CC[C@]3(O)C2)[C@H](O)[C@H](O)[C@H]1O | – | 0.0716 µM (active)
C[N+](C)(C)Cc1ccccc1 | inactive | –
COP(=S)(OC)Oc1cc(Cl)c(I)cc1Cl | – | 46.2 µM (active)
O=c1oc2ccccc2c(O)c1C(CC(O)c1ccc(-c2ccc(Br)cc2)cc1)c1ccccc1 (centres undefined) | inactive | –
CN(N=O)C(N)=O | inactive | –
O=S(=O)(F)C(F)(F)C(F)(F)C(F)(F)C(F)(F)F | inactive | –
OCC(c1ccc(Cl)cc1)c1ccc(Cl)cc1 | – | 52.8 µM (active)
CCCCC(CC)C(=O)Cl (centres undefined) | inactive | –
C=CC(F)(C(F)(F)F)C(F)(F)C(F)(F)F (centres undefined) | inactive | –
CN(C)CCN(C)C | inactive | –
CCCCS(=O)(=O)Cl | inactive | –
Fc1cccc(Cl)c1CCl | inactive | –
Nc1ncn[nH]1 | inactive | –
CCCCOC(C)=O | inactive | 154 µM (active)
CC(=O)C(F)(F)C(F)(F)F | inactive | –
C#CCOC(=O)/C=C(C)/C=C/CC(C)CCCC(C)C (centres undefined) | inactive | –
OC(Cc1ccccc1Cl)(Cn1cncn1)C1(Cl)CC1 (centres undefined) | inactive | –

Structure (SMILES) | outcome | AC50
Cc1cc(C(F)(C(F)(F)F)C(F)(F)F)ccc1NC(=O)c1cccc(I)c1C(=O)NC(C)(C)CS(C)(=O)=O | inactive | –
CCOc1ccc(N)cc1 | inactive | –
O=C(NC(=O)c1c(F)cccc1F)Nc1cc(Cl)c(Oc2ncc(C(F)(F)F)cc2Cl)c(Cl)c1 | inactive | –
CN(N=O)c1ccc([N+](=O)[O-])cc1 | inactive | –
CCOC(=O)C(SP(=S)(OC)OC)c1ccccc1 (centres undefined) | inactive | –
COC(F)(C(F)(F)C(F)(F)F)C(F)(C(F)(F)F)C(F)(F)F (centres undefined) | inactive | –
OC(Cc1ccccc1Cl)(Cn1[nH]cnc1=S)C1(Cl)CC1 (centres undefined) | inactive | –
CC(F)(F)CC(F)(F)F | inactive | –
O=C/C(Cl)=C(/Cl)C(=O)O | inactive | –
COc1nn(C(=O)NS(=O)(=O)c2ccccc2OC(F)(F)F)c(=O)n1C | inactive | –
Cc1ccc(CCl)cc1 | inactive | –
Cl[C@H]1OCCO[C@@H]1Cl | inactive | –
NC(=O)CCl | inactive | –
CC(C)[C@@H](Nc1ccc(C(F)(F)F)cc1Cl)C(=O)OC(C#N)c1cccc(Oc2ccccc2)c1 (some centres undefined) | inactive | –
Cc1cc(C(C)(C)c2ccc(O)c(C)c2)ccc1O | – | 91.3 µM (active)
CC1(C)[C@H](C(=O)O[C@H](C#N)c2cccc(Oc3ccccc3)c2)[C@@H]1/C=C(\Cl)C(F)(F)F | inactive | –
ClCCCCl | inactive | –
Cc1ccccc1OP(=O)(Oc1ccccc1)Oc1ccccc1 | inactive | –
CCN(N=O)C(N)=O | inactive | –
